Screens as filed in PubChem BioAssay.
A selection: hits, their analogues and other compounds. The true share with any hit is near 2.4%.
Rango dissoc inh – qHTS Assay for Inhibitors of RanGTP induced Rango (Ran-regulated importin-beta cargo) - Importin beta complex dissociation. 340,000 compounds, 0.071% hits. Potency, µM (top dose mostly 46.1 µM), for the others: at the highest dose activity change, negative = inhibition. AID 540253, 2011. Biochemical FRET Rango-importin beta, RanGTP-induced dissociation; calls by dose curve; further: % of control where 0% means no effect; nearly all actives have a fitted effect of over 45% in size
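Two FRET readings bracket the reaction: one 5 min after compound meets Rango–importin beta, another 45 min after RanGTP-RCC1 (0.6 uM Ran, 0.2 uM RCC1, 2 mM GTP) is added. Only the second defines inhibition.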
Tb PFK block – qHTS Assay to Find Inhibitors of T. brucei phosphofructokinase; Potency, µM (top dose mostly 57.5 µM), for inactives: top-dose activity, negative = inhibition, most hits filed as inhibitors; T. brucei PFK, ADP-Glo luminescence; 330,000 compounds, 0.17% hits; ATP-dependent 6-phosphofructokinase (Trypanosoma brucei brucei), O15648;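 further: 0% = uninhibited 1x PFK enzyme wells and -100% = no-enzyme wells; nearly all actives have a fitted effect of over 60% in size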
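Compounds were pin-transferred as a titration series up to 57 uM into substrate buffer (0.5 mM F6P, 0.1 mM ATP, pH 8.0), then 1.25 nM PFK was added and reactions ran 45 min before ADP-Glo detection.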
Rango complex inh – qHTS Assay for Inhibitors of Rango (Ran-regulated importin-beta cargo) - Importin beta complex formation | Importin subunit beta-1 (Homo sapiens), Q14974 | Rango CFP/YFP FRET sensor + importin beta, 45 min | Potency, µM (doses to about 92.2 µM), without a hit: at the highest dose inhibition of complex formation | 340,000 compounds, 0.031% hits; calls by dose curve;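 further: 0% = DMSO wells and 100% = buffer wells lacking importin beta; nearly all actives have a fitted effect of over 15% in size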
Target sequence (Q14974 whole entry, looked up): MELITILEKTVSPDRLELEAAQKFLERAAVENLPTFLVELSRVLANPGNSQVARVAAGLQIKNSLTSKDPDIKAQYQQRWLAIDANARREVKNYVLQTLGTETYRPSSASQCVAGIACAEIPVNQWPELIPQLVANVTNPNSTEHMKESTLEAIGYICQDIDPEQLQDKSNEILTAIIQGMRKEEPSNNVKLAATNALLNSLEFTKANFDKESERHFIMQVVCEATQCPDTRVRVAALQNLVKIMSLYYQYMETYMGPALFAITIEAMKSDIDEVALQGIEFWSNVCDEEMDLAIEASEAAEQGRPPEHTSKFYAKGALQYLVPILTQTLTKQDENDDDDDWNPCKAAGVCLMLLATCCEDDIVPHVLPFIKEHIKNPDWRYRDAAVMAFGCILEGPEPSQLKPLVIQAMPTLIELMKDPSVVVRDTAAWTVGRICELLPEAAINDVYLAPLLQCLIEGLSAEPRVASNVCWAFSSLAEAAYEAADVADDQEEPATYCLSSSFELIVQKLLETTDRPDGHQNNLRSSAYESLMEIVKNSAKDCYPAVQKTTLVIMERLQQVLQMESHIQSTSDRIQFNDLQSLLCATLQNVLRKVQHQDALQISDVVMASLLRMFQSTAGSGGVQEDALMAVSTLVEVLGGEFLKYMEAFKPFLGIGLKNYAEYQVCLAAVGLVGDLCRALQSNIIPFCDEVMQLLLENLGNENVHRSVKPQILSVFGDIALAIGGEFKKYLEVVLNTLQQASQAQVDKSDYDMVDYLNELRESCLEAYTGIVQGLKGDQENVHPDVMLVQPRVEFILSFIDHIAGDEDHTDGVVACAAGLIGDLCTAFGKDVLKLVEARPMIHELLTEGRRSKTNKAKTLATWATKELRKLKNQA
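FRET biosensor Rango (snurportin 1 IBB between N-terminal EYFP and C-terminal Cerulean), 50 nM in PBS/1 mM DTT/0.02% Tween-20/0.1% BSA, preincubated 5 min RT with compound; 0.125 microM importin beta added, 45 min RT, CFP/YFP FRET ratio read.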
PKM2 act – qHTS Assay for Activators of Human Muscle isoform 2 Pyruvate Kinase | Pyruvate kinase PKM (Homo sapiens), P14618 | purified PKM2, Kinase-Glo ATP luminescence, activation; response scale: 0% is enzyme alone, no compound | Potency, µM (top dose mostly 57.5 µM), without a hit: at the top dose activation, most hits filed as activators | 260,000 compounds, 0.34% hits; further: on the % scale 0 is the no-effect control and ±100 the full control effect; nearly all actives have a fitted effect of over 55% in size
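Purified hPK-M2 (>95%) run at intermediate activity with 0.1 mM ADP and 0.5 mM PEP in 50 mM imidazole pH 7.2, KCl, MgCl2; 1 h room temperature. ATP formed read by Kinase-Glo luminescence; normalized to uninhibited and no-enzyme controls.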
PGK inhibitor – qHTS Assay to Find Inhibitors of Phosphoglycerate Kinase; Phosphoglycerate kinase, glycosomal (Trypanosoma brucei brucei), P07378; PGK/GAPDH coupled, Kinase-Glo luminescence, 60 min; Potency, µM (top dose mostly 57.5 µM), for inactives: at the highest dose activity change, negative = inhibition, usual class: inhibitors; 380,000 compounds, 0.043% hits; further: on the % scale 0 is the no-effect control and ±100 the full control effect; nearly all actives have a fitted effect of over 60% in size
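Recombinant glycosomal PGK reaction used 1,3-bisphosphoglycerate generated in-well by GAPDH (100nM final) in 100mM TEA pH 7.6, 5mM MgCl2, 0.01% Tween-20. After 60 minutes at room temperature, ATP was read by Kinase-Glo Plus luminescence end-point.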
ELG1 DNA repair – qHTS screen for small molecules that inhibit ELG1-dependent DNA repair in human embryonic kidney (HEK293T) cells expressing luciferase-tagged ELG1; HEK293T ELG1-luciferase reporter, luminescence, 16 h; DNA damage induced by 5-fluorouridine; Potency, µM (series often up to 46.1 µM), for the others: at the highest dose activity change, negative = inhibition, hits mostly inhibitors; 330,000 compounds, 2.3% hits; further: on the % scale 0 is the no-effect control and ±100 the full control effect; nearly all actives have a fitted effect of over 55% in size
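Step one: seed 2,000 cells per well. Step two: pin-transfer compound or DMSO alongside 5-fluorouridine. Step three: incubate 16 hr, 37 °C, 5% CO2. Step four: add ONE-Glo, wait 30 min, read luminescence.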
* = called active by the depositor; i = inactive; ? = inconclusive; / = no result shown. Unless noted, the call rests on the fitted dose curve; in most records, active means well fitted curve in the direction sought with a large enough effect; inconclusive means small, poorly fitted or top-dose-only effect, or another doubt; inactive means no such curve, though single readings can be large; an effect the other way counts as inactive or inconclusive. Potency means the concentration at half of the fitted maximal effect.

SMILES | Rango dissoc inh | Tb PFK block | Rango complex inh | PKM2 act | PGK inhibitor | ELG1 DNA repair
COc1ccccc1N1CCN(C(=O)c2ccc3nc(-c4ccco4)c(-c4ccco4)nc3c2)CC1 | ? | 10% | ? | 6% | -12% | 7.3µM*
CCC1(c2ccc(Cl)cc2)NC(=O)N(CC(=O)N2CCN(C(=O)c3ccco3)CC2)C1=O (stereo not given) | 16% | 0% | 5% | / | 1% | ?
O=C(N=Nc1c(O)[nH]c2ccccc12)c1ccc(CN2CCOCC2)cc1 | -8% | -2% | 1% | -2% | -2% | 11%
COc1cccc(C2=CC(=O)C[C@H](c3ccc(Cl)cc3)C2)c1OC | 1% | 0% | -1% | / | -13% | 21µM*
Cc1c(C(=O)N2CCc3ccccc3C2)sc2nc(-c3ccccc3)cn12 | -1% | -7% | 0% | 22% | 0% | 21µM*
COc1ccc(CN(C)Cc2nc3scc(-c4ccccc4)c3c(=O)[nH]2)cc1OC | 15% | -1% | -2% | 3% | -3% | 16µM*
COc1ccc(NC(=O)c2oc3ccccc3c2NC(=O)c2ccc3c(c2)OCO3)cc1 | -5% | -9% | 1% | 6% | 4% | 9.2µM*
C=CCc1cccc(CNc2nc3ccccc3n2CCC)c1O | -16% | 1% | 2% | 28µM* | -8% | -17%
O=c1c2ccccc2ncn1-c1ccc([N+](=O)[O-])cc1[N+](=O)[O-] | -1% | 2% | 1% | / | 1% | 15µM*
CC(CCCC(C)(C)O)NC(=O)c1cc(COc2ccc3ncccc3c2)on1 (stereo not given) | 0% | -9% | -4% | -1% | -3% | 2.6µM*
COc1cccc(COC(=O)CSCC(=O)Nc2ccc(C)cc2)c1OC | / | / | / | / | -13% | /
O=C(Nc1nc2n(n1)C(c1ccc(F)cc1)C=C(c1ccccc1)N2)c1ccco1 (stereo not given) | / | / | / | / | -7% | /
CCOC(=O)C1(CCOc2ccccc2)CCN(Cc2ccccc2O)CC1 | 1% | / | -1% | / | -3% | /
COC(=O)CSc1ccc(S(=O)(=O)N2CCCCCC2)cc1[N+](=O)[O-] | 25% | -6% | 5% | -9% | -3% | 10µM*
CCOC(=O)c1ccccc1NC(=O)Cc1sc(-c2cccnc2)nc1-c1ccc(C)cc1 | / | 0% | / | -1% | / | ?
CCOc1ccccc1N1CC(O)=C(c2nc3ccccc3s2)C1=N | -13% | -12% | 0% | 4% | -5% | 16µM*
Cc1cc(C)c2oc(-c3ccc(Cl)c(NC(=O)c4cccs4)c3)nc2c1 | / | / | / | / | 10% | /
CC(OC(=O)c1ccc([N+](=O)[O-])o1)C(=O)Nc1nc(-c2ccc(F)c(F)c2)cs1 (stereo not given) | 8% | -19% | -1% | / | -1% | ?
O=C(OCCOc1ccccc1)c1n[nH]c2ccccc12 | 2% | 3% | 4% | 2% | 11% | ?
O=c1[nH]c(N/N=C/c2cc3c(cc2[N+](=O)[O-])OCO3)nc2ccccc12 | -4% | -1% | -2% | 40µM* | i | 10%
CN(Cc1ccccc1)c1ncnc2sccc12 | 16% | -1% | -6% | / | -3% | -27%
